Records with an inconclusive call do not appear. Entries that show only a call come without a potency. Activity calls are given as the source filed them. The call rests on the fitted dose curve; in most records, active means well fitted cell-killing curve with a large enough effect; inconclusive means small, poorly fitted or top-dose-only effect, or effect the other way; inactive means no such curve, though single readings can be large or run the other way.
assay: Quantitative High-Throughput drug screen in 47 multiple myeloma cell lines against the NCATS MIPE library collection: Delta47_JCRB cell viability assay (AID 1918925; further: nearly all actives have a fitted effect of over 45% in size); conditions: Delta47 myeloma viability, CellTiter-Glo ATP, 48 h; series mostly up to 45.8 µM
In short: (§1)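 Inhibition of cell viability is measured here. Each line was plated at 500 cells per well, treated with MIPE 4.0 drugs, kept 48 hours at 37C, then assayed for ATP content by CellTiter-Glo luminescence.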
Potency means the concentration at half of the fitted maximal effect.

| SMILES | Potency |
| --- | --- |
| CC(Cc1ccc(O)c(O)c1)(NN)C(=O)O (stereo not given) | inactive |
| CC(C)(O)CC[C@@H](O)[C@](C)(O)[C@H]1CC[C@@]2(O)C3=CC(=O)[C@@H]4C[C@@H](O)[C@@H](O)C[C@]4(C)[C@@H]3CC[C@]12C | inactive |
| CN1C(C(=O)Nc2ccccn2)=C(O)c2sc(Cl)cc2S1(=O)=O | 2.96 µM (active) |
| O=C(Nc1cccc(Nc2ncc(Br)c(NCCc3cnc[nH]3)n2)c1)N1CCCC1 | 4.18 µM (active) |
| COc1cc(C[C@@H](CO)[C@H](CO)Cc2ccc(O)c(OC)c2)ccc1O | 0.662 µM (active) |
| O=c1[nH]c(=O)n([C@H]2C[C@@H](O)[C@@H](CO)O2)cc1C=CBr | inactive |
| CC1(C)[C@H](O[C@H]2O[C@H](C(=O)O)[C@@H](O)[C@H](O)[C@H]2O[C@@H]2O[C@H](C(=O)O)[C@@H](O)[C@H](O)[C@H]2O)CC[C@@]2(C)[C@H]1CC[C@]1(C)[C@H]2C(=O)C=C2[C@H]3C[C@@](C)(C(=O)O)CC[C@]3(C)CC[C@]21C | inactive |
| CCc1cc(C(C)=NOCc2ccc(C3CCCCC3)c(C(F)(F)F)c2)ccc1CN1CC(C(=O)O)C1 | 20.9 µM (active) |
| C=C1CCC2[C@](C)(CO)C(O)CC[C@]2(C)C1CC=C1C(=O)OCC1O (stereo not given in full) | inactive |
| Cn1cc(C=CC(=O)c2cccc(F)c2)cc1C=CC(=O)NO | 18.7 µM (active) |
| COc1ccc(S(=O)(=O)Nc2cc(-c3c(O)ccc4ccccc34)c(O)c3ccccc23)cc1 | 9.35 µM (active) |
| Nc1cccc2c1C(=O)N(C1CCC(=O)NC1=O)C2=O (stereo not given) | 0.0037 µM (active) |
| C#CCC(Cc1cnc2nc(N)nc(N)c2n1)c1ccc(C(=O)N[C@@H](CCC(=O)O)C(=O)O)cc1 (stereo not given in full) | inactive |
| Cc1[nH]c(C=C2C(=O)Nc3ccccc32)c(C)c1CCC(=O)O | 4.69 µM (active) |
| Cc1cn([C@@H]2O[C@H](CO)[C@@H](O)[C@H]2F)c(=O)[nH]c1=O | inactive |
| CC(=O)NC(CS)C(=O)O (stereo not given) | inactive |
| COC(=O)C=CC(=O)OC | 1.32 µM (active) |
| COC(=O)[C@@H]1[C@H]2C[C@@H]3c4[nH]c5ccccc5c4CCN3C[C@@H]2CC[C@@H]1O | inactive |
| CCN1CCN(C(=O)N[C@H](C(=O)N[C@@H]2C(=O)N3C(C(=O)O)=C(CSc4nnnn4C)CS[C@@H]23)c2ccc(O)cc2)C(=O)C1=O | inactive |
| COc1cc(C(=O)NC2CCN(C)CC2)ccc1Nc1ncc2c(n1)N(C1CCCC1)CCC(=O)N2C(C)C | 14.8 µM (active) |
| C#C[C@]1(O)CC[C@@H]2[C@@H]3CCC4=CC(=O)CC[C@@H]4[C@H]3CC[C@@]21CC | inactive |
| c1coc(CNc2ncnc3nc[nH]c23)c1 | inactive |
| CC(C)NC[C@@H](C(=O)N1CCN(c2ncnc3c2[C@H](C)C[C@H]3O)CC1)c1ccc(Cl)cc1 | 0.0935 µM (active) |
| N#CC(=C(O)c1ccc(Cl)cc1Cl)c1nc2cc(Cl)ccc2c(=O)[nH]1 | inactive |

assay: Quantitative High-Throughput drug screen in 47 multiple myeloma cell lines against the NCATS MIPE library collection: EJM_DSMZ cell viability assay (AID 1918926; further: nearly all actives have a fitted effect of over 30% in size); conditions: EJM myeloma cell viability, CellTiter-Glo ATP, 48 h; series mostly up to 45.8 µM
In short: as §1

| SMILES | Potency |
| --- | --- |
| CC(Cc1ccc(O)c(O)c1)(NN)C(=O)O (stereo not given) | inactive |
| CC(C)(O)CC[C@@H](O)[C@](C)(O)[C@H]1CC[C@@]2(O)C3=CC(=O)[C@@H]4C[C@@H](O)[C@@H](O)C[C@]4(C)[C@@H]3CC[C@]12C | inactive |
| CCN(CC)CCCCNc1ncc2c(n1)N(C)C(=O)N(c1c(Cl)c(OC)cc(OC)c1Cl)C2 | 18.7 µM (active) |
| Cc1cc(C(=O)NOCCO)c(Nc2ccc(I)cc2F)n(C)c1=O | inactive |
| CCCCCCCCCCCC(CC1OC(=O)C1CCCCCC)OC(=O)C(CC(C)C)NC=O (stereo not given) | inactive |
| Cc1noc(-c2ccc(CSCCC(=O)O)cc2)c1NC(=O)OC(C)c1ccccc1Cl (stereo not given) | inactive |
| O=C(Nc1cccc(Nc2ncc(Br)c(NCCc3cnc[nH]3)n2)c1)N1CCCC1 | 16.6 µM (active) |
| COc1cc(C[C@@H](CO)[C@H](CO)Cc2ccc(O)c(OC)c2)ccc1O | 0.264 µM (active) |
| O=c1[nH]c(=O)n([C@H]2C[C@@H](O)[C@@H](CO)O2)cc1C=CBr | inactive |
| C=C1CCC2[C@](C)(CO)C(O)CC[C@]2(C)C1CC=C1C(=O)OCC1O (stereo not given in full) | inactive |
| COc1ccc(S(=O)(=O)Nc2cc(-c3c(O)ccc4ccccc34)c(O)c3ccccc23)cc1 | 23.5 µM (active) |
| C[C@@H](NCc1cc2ccccc2[nH]1)c1cccc2ccccc12 | inactive |
| CC(C(C)N1CC(=O)NC(=O)C1)N1CC(=O)NC(=O)C1 (stereo not given) | inactive |
| COc1ccc(Nc2nccc(NCCO)n2)cc1 | inactive |
| Cc1[nH]c(C=C2C(=O)Nc3ccccc32)c(C)c1CCC(=O)O | 5.9 µM (active) |
| Cc1cn([C@@H]2O[C@H](CO)[C@@H](O)[C@H]2F)c(=O)[nH]c1=O | inactive |
| CC(=O)NC(CS)C(=O)O (stereo not given) | inactive |
| COC(=O)[C@@H]1[C@H]2C[C@@H]3c4[nH]c5ccccc5c4CCN3C[C@@H]2CC[C@@H]1O | inactive |
| CCN1CCN(C(=O)N[C@H](C(=O)N[C@@H]2C(=O)N3C(C(=O)O)=C(CSc4nnnn4C)CS[C@@H]23)c2ccc(O)cc2)C(=O)C1=O | inactive |
| NC(=O)c1cccc(-c2cccc(OC(=O)NC3CCCCC3)c2)c1 | inactive |
| CCCCCCCCCCCCCCCC(=O)OC[C@@H](NC(=O)C(Cl)Cl)[C@H](O)c1ccc([N+](=O)[O-])cc1 | inactive |
| CC(C=CC=C(C)C=CC1=C(C)CCCC1(C)C)=CC=CC=C(C)C=CC=C(C)C=CC1=C(C)CCCC1(C)C | 6.62 µM (active) |
| COc1cc(C(=O)NC2CCN(C)CC2)ccc1Nc1ncc2c(n1)N(C1CCCC1)CCC(=O)N2C(C)C | 16.6 µM (active) |
| C#C[C@]1(O)CC[C@@H]2[C@@H]3CCC4=CC(=O)CC[C@@H]4[C@H]3CC[C@@]21CC | inactive |
| COc1ccc(CCC(=O)c2c(O)cc(O[C@@H]3O[C@H](CO)[C@@H](O)[C@H](O)[C@@H]3O[C@@H]3O[C@@H](C)[C@H](O)[C@@H](O)[C@@H]3O)cc2O)cc1O | inactive |
| CC(C)NC[C@@H](C(=O)N1CCN(c2ncnc3c2[C@H](C)C[C@H]3O)CC1)c1ccc(Cl)cc1 | 16.6 µM (active) |

From PubChem BioAssay (NCATS)
